These results are taken from PubChem BioAssay AID1315 (University of Pittsburgh Molecular Library Screening Center, 2008).

The other results are listed elsewhere or left out. Values without a mark were called inactive. No rule for the calls is given here.

The nature of this experiment: fluorescence polarization interference in PKD1 assay, artefact control for PKD1 inhibitor project, biochemical, 140K library (AID 1315). The conditions noted are these: PKD1 FP assay interference counter-screen, at 10 µM, hits give high values. For orientation: In fluorescence polarisation assays a small probe gives low polarisation when free and higher when bound to something large.

With `COc1ccccc1C(=O)NN1C(=O)C2C3C=CC(O3)C2C1=O` (stereo not drawn), the inhibition is -4.38%. `Cc1ccc(NC(=O)C2CCCN(S(=O)(=O)c3c(C)noc3C)C2)c(C)c1` (stereo not drawn): the inhibition was -13.6%. Regarding `COc1ccc(Nc2cc(C)nc(-n3nc(C)cc3C)n2)cc1`, the inhibition was -21.9%.

In general, inhibition refers to the relative decrease from the control value, in per cent.
